PostGolgi ctrl = inhibits growth of the yeast control strain; efflux-deficient yeast background strain, growth absorbance A615, 16 h; inhibition, % at 10 µM; 98,000 tested, 5% active; AID 738
PTK2B oligo ant = blocks oligomerization of human Pyk2 in cells. Q293 cells, Pyk2 FERM NanoBiT luminescence; stronger effect = lower value. AID 1347419. 99,000 tested, 0.83% active. z-score (the deposit names both 25 µM and 10 µM);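 active = Z-score of -3 or lower, scaled per plate to the spread of control and sample wells; inactive = z-score above -3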;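 also: negative z-score means lost luminescence so less FERM oligomerization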
Cav32 inh = human Cav3.2 channel inhibition, primary screen; 100,000 tested, 4% active; B-score at 10 µM; O95180; Cav3.2-expressing cells, Fluo-4 calcium fluorescence FDSS; stronger effect = lower value;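 active = single-dose well whose peak fluorescence ratio is a statistical outlier from its plate by either plate-standardised score or position-corrected B-score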
PostGolgi yeast = growth inhibition of a yeast mutant, post-Golgi transport screen. inhibition, % at 10 µM. 98,000 tested, 0.9% active. post-Golgi transport phenotypic cell assay;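 also: yeast cells grown in 1536-well plates; yeast grown about 18 h at 30C before absorbance read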
A number is an active result; – = inactive; · = not tested or not shown. Compounds with a hit are over-represented: about 8% of the library has one in this group of screens. Rule as the data show it, unless noted: active = inhibition above about 30%; inactive = the rest.

SMILES | PostGolgi ctrl | PTK2B oligo ant | Cav32 inh | PostGolgi yeast
CC(=O)NS(=O)(=O)c1ccc(NC(=S)NC(=O)C(C)C)cc1 | 36 | – | – | –
COc1ccc(C(=O)/C(=C\c2ccco2)N2C=CC=CC2=C(C#N)C#N)cc1 | – | – | -6.8 | –
O=C(NCCCN1CCOCC1)c1onc(CSc2ccc(F)c(F)c2)c1C(=O)NCCCN1CCOCC1 | · | · | – | ·
O=C(CN1CCCC1)N1c2ccccc2Sc2ccc(C(F)(F)F)cc21 | · | – | – | ·
Cn1cc(CC(=O)N2CCN(c3ccccc3F)CC2)c2ccccc21 | – | · | – | –
COc1ccc(OC)c(NC(=O)Cc2coc3ccc(C)cc23)c1 | – | – | – | –
Cn1c(C(=O)NCCN2CCOCC2)cc2c(=O)n(C)c3ccccc3c21 | – | · | – | –
O=C(NCC(=O)N(CC1CCCO1)C1(C(=O)NC2CCCCC2)CCCCC1)c1ccccc1 (stereo not given) | – | – | · | –
CC(=O)N(C(C)=O)C1=C(C#N)C2(CCCCC2)Cc2ccccc21 | – | – | -6.3 | –
CCOc1ccccc1NC(=O)CSc1nnc(Cc2cccn2C)n1-c1ccc(F)cc1 | – | · | -9.3 | –
Clc1ccc(OCCCc2nc(-c3cccnc3)no2)c(Cl)c1 | 34.1 | – | – | –
C=CCn1c(SCC(=O)N2CCc3ccccc3C2)nc2sc(CC)cc2c1=O | · | – | · | ·
CC(=O)N1CCc2cc(Br)cc(S(=O)(=O)NCC3CCCO3)c21 (stereo not given) | – | – | – | –
Cc1[nH]n(C(C)(C)C)c(=O)c1Sc1ccccc1 | – | – | – | –
CCCn1c2c(c(O)c(C(=O)Nc3nccs3)c1=O)CCCC2 | – | – | – | –
COc1cccc(C(=O)COC(=O)C(C)N2C(=O)C3C4C=CC(C4)C3C2=O)c1 (stereo not given) | – | – | – | –
CCn1nccc1C(=O)Nc1cc(Cl)cc(Cl)c1 | · | – | -3.76 | ·
Cc1c(CCO)c(=O)n(-c2ccccc2)n1S(=O)(=O)c1c(Cl)cc(Cl)cc1Cl | – | – | -5.5 | –
Fc1ccc2c(c1)C(c1ccc(N3CCOCC3)cc1)=NNC(c1cccs1)=N2 | 36 | – | – | –
COc1ccccc1CN(Cc1nc2ccccc2c(=O)[nH]1)S(=O)(=O)c1ccc(C)cc1 | – | · | – | –
O=C(CSCc1cccc(Cl)c1)N1CCN(Cc2ccc3c(c2)OCO3)CC1 | – | – | -5.1 | 48
CCOc1ccc(OCCCCNCCN)cc1 | – | · | · | –
Cc1ccc(C)c(N(CC(=O)NC2CCCC2)C(=O)c2oc(C(C)(C)C)cc2C)c1 | – | – | -4.75 | –
Cn1c(C(=O)NCCN2CCc3ccccc3C2)cc2c(=O)n(C)c3ccccc3c21 | 34.1 | · | – | –
COc1ccc(-c2nnc(SCc3nnc(-c4ccc(Cl)cc4)o3)n2-c2ccccc2)cc1 | – | – | -8.43 | –
SMILES | PostGolgi ctrl | PTK2B oligo ant | Cav32 inh | PostGolgi yeast
Brc1ccc(-c2nc3ncccn3c2NC2CCCCC2)o1 | 45 | – | – | –
COc1ccc(NC(=O)CCNS(=O)(=O)c2ccc(Br)s2)cc1 | – | – | – | –
CC1=CC(C)(C)N(C(=O)CSc2ncn[nH]2)c2ccc(C)cc21 | – | – | – | –
COc1cccc(CN2C(=O)C3(C(C#N)=C(N)OC4=C3C(=O)CCC4)c3ccccc32)c1 (stereo not given) | – | – | – | 34
CS(=O)(=O)N1CCC(C(=O)NCCN2CCN(Cc3ccccc3)CC2)CC1 | – | – | – | 31
Cc1cccc(N2C(=O)CC(Sc3nc(C)cc(C)n3)C2=O)c1 (stereo not given) | – | – | – | –
COc1cc(-c2noc(CCCC(=O)NC3CCCCC3)n2)cc(OC)c1OC | – | – | – | –
O=C(Nc1ccc2oc(=O)ccc2c1)c1cccnc1Cl | – | – | – | 32
Cc1cccc2cc3c(nc12)SC(=NCC1CCCO1)N(Cc1ccco1)C3 (stereo not given) | – | – | – | –
O=c1c2ccccc2c(/C=N/c2ncn[nH]2)c(O)n1Cc1ccccc1 | 30 | – | – | –
COC(=O)c1cc(-c2ccc(Br)cc2)on1 | – | · | · | –
Cc1ccccc1NC(=O)N(CCc1nc2ccccc2[nH]1)Cc1ccccc1 | · | – | -4 | ·
COc1cc(-n2c(=O)c3ccccc3n(Cc3ccccc3)c2=O)cc(OC)c1OC | – | – | – | –
Cc1cccc(NC(=S)NN(Cc2ccccc2)c2ccccc2)c1C | – | – | -4.85 | –
COc1ccc(N(CC(=O)N2CCc3ccccc32)S(=O)(=O)c2c(C)n[nH]c2C)cc1 | – | – | – | –
COc1ccccc1NC(=O)NCCN1C(=O)C2C3C=CC(C3)C2C1=O (stereo not given) | 42 | · | – | –
CCCCC1(Cc2cccc([N+](=O)[O-])c2)C(=O)N(c2ccccc2)N(c2ccccc2)C1=O | – | – | – | –
CCn1c(C(=O)NC(C)c2ccc3c(c2)OCCO3)cc2sccc21 (stereo not given) | – | · | -5.1 | –
O=C(Cn1c(=O)oc2ccccc21)Nc1nc(-c2ccccc2)cs1 | – | – | – | –
O=C(Nc1cc(Cl)ccc1O)c1snnc1-c1ccccc1 | – | – | – | –
O=C(NC1CCN(C(=O)N2CCOCC2)CC1)c1ccccc1 | 33.6 | – | – | –
O=C(O)c1ccc(-c2ccc(O)c(F)c2)cc1 | – | · | – | –
CN(NC(=O)NN)c1ncc(C(F)(F)F)cc1Cl | – | – | – | –
CCOC(=O)C1=C(CNCc2ccc(C)cc2)NC(=O)NC1c1ccc(OC)cc1 (stereo not given) | – | – | -4.7 | –
CCCCOc1ccc(C(=O)N/C(=C\c2ccc(OC)cc2)C(=O)OCc2ccco2)cc1 | – | – | -8.6 | –
SMILES | PostGolgi ctrl | PTK2B oligo ant | Cav32 inh | PostGolgi yeast
CCOc1ccc(NC(=O)c2cccc(OC(=S)N3CCC(C)CC3)c2)cc1 | – | – | -4.3 | –
Cn1c(=O)c2c(nc(NC3CCCCC3)n2CC(=O)C23CC4CC(CC(C4)C2)C3)n(C)c1=O | – | – | -5.8 | –
C=CCn1c(SCC(N)=O)nnc1-c1cccc(Br)c1 | – | – | – | –
Cc1oc(/C=N/NC(=O)CN(c2ccccc2Br)S(C)(=O)=O)cc1Br | – | – | – | –
COc1ccc(C2CC(=O)C(C=NCCCN3CCOCC3)=C(O)C2)cc1 (stereo not given) | 39 | – | – | –
COc1cc(C(=O)Sc2ccc(C)cc2)cc(OC)c1OC | 45 | – | · | –
O=S(=O)(c1cccs1)N1CCC(Cc2ccccc2)CC1 | 35 | – | – | –
CCOC(=O)Cn1c(=NC(=O)CSC(C)=O)sc2ccccc21 | – | · | -9.4 | –
Cc1ccc(/C=C/C(O)=C2/C(=O)N(C)C3(C)CC2c2ccccc2O3)cc1 (stereo not given) | 44 | – | – | –
O=C1CC(SC(=Nc2ccccc2)Nc2ccccc2)C(=O)N1c1cccc2ccccc12 (stereo not given) | – | -3.05 | – | –
CCOC(=O)Cc1csc(NC(=O)c2cnc3scc(C)n3c2=O)n1 | · | – | – | ·
O=C1C2C3C=CC(C3)C2C(=O)N1CN(Cc1ccccc1)CN1C(=O)C2C3C=CC(C3)C2C1=O (stereo not given) | 37 | – | – | –

Screening data: PubChem, several laboratories
